# Reference: PubChem BioAssay (NCATS)
# Results filed as inconclusive are left out. The list shows a part of the results. Calls of active or inactive are those of the source. Unless noted, how the calls were made is not given here.
# Key:
# [1] = qHTS Assay for Identifying Gametocytocidal Compounds (AID 743244; active means well fitted curve in the direction sought with a large enough effect; an effect the other way counts as inactive or inconclusive;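 further: on the % scale 0 is the no-effect control and ±100 the full control effect; actives lower the fluorescent signal which means gametocytes are killed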); conditions: P. falciparum 3D7 stage III-V gametocytes, alamarBlue, 72 h; stronger effect = lower value
# How it was run: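 A resazurin-based viability read-out was applied to mature P. falciparum gametocytes: 72 h compound treatment, then 24 h dye incubation, with falling fluorescence signalling gametocytocidal effect.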
# [2] = qHTS for Inhibitors of WRN Helicase: Thiazole Orange DNA Binding Counterscreen (AID 720499; active means well fitted curve in the direction sought with a large enough effect; an effect the other way counts as inactive or inconclusive;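 further: drop in dye fluorescence marks compound binding to DNA; nearly all actives have a fitted effect of over 60% in size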; further: potency means the concentration at half of the fitted maximal effect); conditions: thiazole orange DNA binding displacement, fluorescence; series mostly up to 57.1 µM
# How it was run: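 To exclude WRN hits acting through DNA binding, fluorescence of 100 nM thiazole orange bound to 50 nM unlabeled DNA is read (ex 480, em 530 nm) 15 min after compound addition at room temperature.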
# [3] = molecular target: RecQ-like DNA helicase BLM (Homo sapiens) (UniProt P54132); test: qHTS for Inhibitors of WRN Helicase: BLM Helicase Counterscreen for WRN Inhibitors (AID 720503; active means well fitted curve in the direction sought with a large enough effect; an effect the other way counts as inactive or inconclusive;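 further: plate controls were DMSO vehicle for no effect and enzyme-free control wells for full effect; nearly all actives have a fitted effect of over 60% in size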); conditions: Recombinant BLM helicase DNA unwinding, red fluorescence; series mostly up to 57.1 µM
# How it was run: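 Steps: compounds added to 1 nM BLM in pH 8.0 Tris buffer with 2 mM MgCl2; 15 min room-temperature incubation; substrates added (100 nM DNA, 2 mM ATP final); discontinuous kinetic fluorescence measurement, reads spaced 15 min.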
# [4] = qHTS profiling for inhibitors of Plasmodium falciparum (3D7) proliferation (AID 743322);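 further: infected erythrocytes exposed to compound for 72 h before lysis; 100% = DMSO vehicle wells and 0% = 0.29 µM artemisinin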; conditions: P. falciparum 3D7 proliferation; at 28.7 µM (top of the series)
# How it was run: (§1)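 Parasite DNA was quantified by SYBR Green I fluorescence (ex 485, em 535 nm) after overnight lysis in saponin/Triton buffer at room temperature. Cultures at 0.3% parasitemia and 2.5% hematocrit were first exposed to compound for 72 h at 37 C; signals were normalised to artemisinin (0.29 uM) and vehicle wells.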
# [5] = qHTS profiling for inhibitors of Plasmodium falciparum (DD2) proliferation (AID 743323); conditions: lower = more inhibition; at 28.7 µM (top of the series)
# How it was run: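 Parasite proliferation measured via DNA-dye fluorescence, as uninfected erythrocytes lack DNA. Cultures at 0.3% parasitemia and 2.5% hematocrit incubated 72 h with compound; signal scaled between vehicle and 0.29 uM artemisinin wells.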
# [6] = qHTS profiling for inhibitors of Plasmodium falciparum (HB3) proliferation (AID 743324; active means well fitted curve in the direction sought with a large enough effect; an effect the other way counts as inactive or inconclusive;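 further: 100% = DMSO vehicle wells and 0% = artemisinin-treated control wells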); conditions: Plasmodium falciparum HB3 blood-stage proliferation; at 28.7 µM (top of the series)
# How it was run: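 SYBR Green fluorescence (485 ex/535 em) of lysed cultures, incubated overnight at room temperature in the dark, quantifies parasite DNA. Infected erythrocytes at 0.3% parasitemia and 2.5% hematocrit were exposed 72 h; values normalized to DMSO and 0.29 uM artemisinin controls.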
# [7] = qHTS profiling of the MIPE4 collection as inhibitors of Plasmodium falciparum (3D7) proliferation (AID 743344);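 further: scaled between DMSO vehicle wells and 0.29 µM artemisinin as full inhibition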; conditions: P. falciparum 3D7 in erythrocytes, SYBR Green DNA fluorescence, 72 h; at 28.5 µM (top of the series)
# How it was run: as §1
# [8] = qHTS profiling of the MIPE4 collection as inhibitors of Plasmodium falciparum (DD2) proliferation (AID 743345); conditions: P. falciparum Dd2 in erythrocytes, SYBR Green DNA, 72 h; at 28.5 µM (top of the series)
# How it was run: as §1
# [9] = qHTS profiling of the MIPE4 collection as inhibitors of Plasmodium falciparum (DD2) proliferation (Rep 2) (AID 743346); conditions: P. falciparum Dd2 in erythrocytes, SYBR Green DNA, 72 h; at 28.5 µM (top of the series)
# How it was run: as §1
# [10] = qHTS profiling of the MIPE4 collection as inhibitors of Plasmodium falciparum (HB3) proliferation (AID 743347);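 further: plate controls were DMSO vehicle wells for no effect and artemisinin wells for full effect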; conditions: P. falciparum HB3 in erythrocytes, SYBR Green DNA, 72 h; at 28.5 µM (top of the series)
# How it was run: as §1
# [11] = molecular target: Cytochrome P450 2C9 (Homo sapiens) (UniProt P11712); test: qHTS Assay for Inhibitors and Substrates of Cytochrome P450 2C9 (AID 883; active means well fitted curve in the direction sought with a large enough effect; an effect the other way counts as inactive or inconclusive; further: on the % scale 0 is the no-effect control and ±100 the full control effect; nearly all actives have a fitted effect of over 60% in size); conditions: recombinant CYP2C9, luciferin-H luminescence, 60 min; series mostly up to 11.4 µM
# How it was run: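 10nM CYP2C9 + 100uM Luciferin-H (=KM), 25mM KPO4; cpd 10 min 37C; NADPH regen, 60 min 37C; stop/detect with P450 Glo-Buffer 20 min; luminescence. Norm. to 57uM sulphaphenazole as full inhibition.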
# RecQ-like DNA helicase BLM (Homo sapiens), sequence (P54132 whole entry, looked up): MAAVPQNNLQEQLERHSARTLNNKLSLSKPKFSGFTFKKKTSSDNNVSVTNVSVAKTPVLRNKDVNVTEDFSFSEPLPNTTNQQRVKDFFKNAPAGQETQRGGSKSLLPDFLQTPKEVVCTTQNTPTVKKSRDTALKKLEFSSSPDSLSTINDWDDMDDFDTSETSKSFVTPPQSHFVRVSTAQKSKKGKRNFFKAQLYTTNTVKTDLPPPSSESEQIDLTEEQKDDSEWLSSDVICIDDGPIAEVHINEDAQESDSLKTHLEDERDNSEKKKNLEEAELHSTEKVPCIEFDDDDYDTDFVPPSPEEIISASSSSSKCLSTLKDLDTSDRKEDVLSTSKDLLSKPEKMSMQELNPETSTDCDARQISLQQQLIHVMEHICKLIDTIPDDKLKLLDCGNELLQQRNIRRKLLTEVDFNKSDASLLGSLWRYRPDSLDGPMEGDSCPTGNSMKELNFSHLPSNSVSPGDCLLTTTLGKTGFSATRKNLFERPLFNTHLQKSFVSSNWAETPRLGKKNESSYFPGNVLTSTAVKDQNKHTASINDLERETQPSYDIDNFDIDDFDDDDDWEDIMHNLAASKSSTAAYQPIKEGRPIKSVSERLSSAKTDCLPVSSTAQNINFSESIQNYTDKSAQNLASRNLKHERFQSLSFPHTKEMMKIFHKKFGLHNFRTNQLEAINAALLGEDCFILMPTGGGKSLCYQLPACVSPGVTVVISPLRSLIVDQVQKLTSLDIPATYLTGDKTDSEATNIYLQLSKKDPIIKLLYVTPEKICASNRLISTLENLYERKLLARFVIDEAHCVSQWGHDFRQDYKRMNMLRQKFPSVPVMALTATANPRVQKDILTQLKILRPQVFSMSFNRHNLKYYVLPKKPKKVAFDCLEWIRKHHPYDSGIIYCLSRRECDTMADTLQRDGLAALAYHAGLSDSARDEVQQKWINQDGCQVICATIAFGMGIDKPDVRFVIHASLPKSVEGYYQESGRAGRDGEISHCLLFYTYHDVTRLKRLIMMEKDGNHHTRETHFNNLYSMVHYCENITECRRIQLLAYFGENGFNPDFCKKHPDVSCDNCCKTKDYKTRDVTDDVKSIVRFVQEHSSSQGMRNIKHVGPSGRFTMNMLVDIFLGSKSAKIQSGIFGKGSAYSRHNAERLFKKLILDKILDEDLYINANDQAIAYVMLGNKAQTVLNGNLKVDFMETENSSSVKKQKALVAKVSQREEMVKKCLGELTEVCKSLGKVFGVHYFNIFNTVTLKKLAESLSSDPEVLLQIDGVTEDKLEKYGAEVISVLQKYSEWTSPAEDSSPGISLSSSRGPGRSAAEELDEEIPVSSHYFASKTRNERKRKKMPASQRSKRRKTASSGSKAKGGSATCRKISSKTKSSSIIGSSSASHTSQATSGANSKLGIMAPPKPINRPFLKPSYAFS
# Cytochrome P450 2C9 (Homo sapiens), sequence (P11712 whole entry, looked up): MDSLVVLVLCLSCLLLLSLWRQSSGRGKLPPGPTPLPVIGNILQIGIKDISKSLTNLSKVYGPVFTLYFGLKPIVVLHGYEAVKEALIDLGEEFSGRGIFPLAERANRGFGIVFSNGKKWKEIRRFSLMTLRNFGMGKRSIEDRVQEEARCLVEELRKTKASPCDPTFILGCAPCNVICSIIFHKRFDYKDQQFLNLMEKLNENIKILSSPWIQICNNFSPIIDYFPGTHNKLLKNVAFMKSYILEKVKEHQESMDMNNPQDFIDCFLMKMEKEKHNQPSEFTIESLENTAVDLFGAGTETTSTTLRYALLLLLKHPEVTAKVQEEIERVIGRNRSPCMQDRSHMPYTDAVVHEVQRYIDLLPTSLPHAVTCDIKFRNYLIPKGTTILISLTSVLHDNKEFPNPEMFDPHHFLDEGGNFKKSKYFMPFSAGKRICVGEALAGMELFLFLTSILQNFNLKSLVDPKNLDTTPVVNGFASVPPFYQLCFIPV
smiles,measurement,setting,value
C/C=C/C1=C(C(=O)O)N2C(=O)[C@@H](NC(=O)[C@H](N)c3ccc(O)cc3)[C@H]2SC1,max response,[1],9.08% (inactive)
CCN(CC)CCOc1ccc2c(c1)C(=NNC(=O)c1ccccn1)c1cc(OCCN(CC)CC)ccc1-2,Potency,[2],2.15 µM (active)
same,Potency,[3],inactive
N[C@H]1CN(c2c(F)cc3c(=O)c(C(=O)O)cn(C4C[C@H]4F)c3c2Cl)CC12CC2 (stereo partly drawn),max response,[1],-6.9% (inactive)
O=C([C@H](Cc1ccc(OS(=O)(=O)c2cccc3cnccc23)cc1)NS(=O)(=O)c1cccc2cnccc12)N1CCN(c2ccccc2)CC1,remaining parasite growth % (stronger effect = lower value),[4],-0.827%
same,"activity, percent of control",[5],1.24%
same,"remaining proliferation (% of control), lower = more inhibition",[6],0.712%
CN(C)c1nc(Nc2ccc(Cl)c(Cl)c2)nc(N(C)C)n1,Potency,[2],inactive
same,Potency,[3],inactive
O=C(OCc1ccccc1)N1CCN(C(=O)[C@H](Cc2ccc(O[S+](=O)([O-])c3cccc4cnccc34)cc2)N[S+](=O)([O-])c2cccc3cnccc23)CC1,remaining parasite growth % (stronger effect = lower value),[4],-0.959%
same,"activity, percent of control",[5],0.261%
same,"remaining proliferation (% of control), lower = more inhibition",[6],-0.068%
C[C@@H]1Cc2c([nH]c3cc(Cl)c(F)cc23)[C@]2(N1)C(=O)Nc1ccc(Cl)cc12,remaining parasite growth % (stronger effect = lower value),[4],-0.966%
same,"activity, percent of control",[5],0.0887%
same,"remaining proliferation (% of control), lower = more inhibition",[6],-0.181%
O=C([C@H](Cc1ccc(OS(=O)(=O)c2ccccn2)cc1)NS(=O)(=O)c1ccccn1)N1CCN(c2ccccc2)CC1,remaining parasite growth % (stronger effect = lower value),[4],49.4%
same,"activity, percent of control",[5],24.7%
same,"remaining proliferation (% of control), lower = more inhibition",[6],18.6%
CC[C@]1(O)CC2CN(CCc3c([nH]c4ccccc34)[C@@](C(=O)OC)(c3cc4c(cc3OC)N(C)[C@H]3[C@@](O)(C(N)=O)[C@H](O)[C@]5(CC)C=CCN6CC[C@]43[C@@H]65)C2)C1 (stereo partly drawn),max response,[1],-7.92% (inactive)
O=C1CCC(C2=C(O)c3ccccc3C(=O)C2=O)CC1,remaining parasite growth % (stronger effect = lower value),[4],7.05%
same,"activity, percent of control",[5],6.83%
same,"remaining proliferation (% of control), lower = more inhibition",[6],5.38%
CCCC[C@@H]1C[C@@H](C(=O)NC([C@H](C)Cl)[C@H]2O[C@H](S)[C@H](O)[C@@H](O)[C@@H]2O)N(C)C1 (stereo partly drawn),remaining parasite growth % (stronger effect = lower value),[4],39%
same,"activity, percent of control",[5],33.1%
same,"remaining proliferation (% of control), lower = more inhibition",[6],31.5%
same,"parasite growth, % of DMSO control",[7],29.2%
same,"parasite growth remaining, % of DMSO control (lower = more inhibition)",[8],38%
same,"parasite growth, % of control (lower = inhibition)",[9],28%
same,"growth, % of control",[10],52.4%
Cc1nc2c(C#N)cccc2n1-c1ccc(C(=O)NC2CC2)s1,remaining parasite growth % (stronger effect = lower value),[4],0.492%
same,"activity, percent of control",[5],1.69%
same,"remaining proliferation (% of control), lower = more inhibition",[6],1.16%
same,"parasite growth, % of DMSO control",[7],6.59%
same,"parasite growth remaining, % of DMSO control (lower = more inhibition)",[8],9.03%
same,"parasite growth, % of control (lower = inhibition)",[9],10.3%
same,"growth, % of control",[10],4.26%
CCOc1ccc(F)cc1C1(O)C(N)=Nc2ccc(Cl)cc21 (stereo not drawn),remaining parasite growth % (stronger effect = lower value),[4],0.18%
same,"activity, percent of control",[5],0.185%
same,"remaining proliferation (% of control), lower = more inhibition",[6],1.54%
same,"parasite growth, % of DMSO control",[7],5.08%
same,"parasite growth remaining, % of DMSO control (lower = more inhibition)",[8],6.08%
same,"parasite growth, % of control (lower = inhibition)",[9],8.34%
same,"growth, % of control",[10],5.81%
COC(=O)[C@H](CCSC)NC(=O)C/C=C\[C@@H](C)CO,Potency,[11],inactive
CN([C@@H](Cc1ccc(O[S+](=O)([O-])c2cccc3cnccc23)cc1)C(=O)N1CCN(C(=O)OCc2ccccc2)CC1)[S+](=O)([O-])c1cccc2cnccc12,"parasite growth, % of DMSO control",[7],4.76%
same,"parasite growth remaining, % of DMSO control (lower = more inhibition)",[8],6.72%
same,"parasite growth, % of control (lower = inhibition)",[9],26.8%
same,"growth, % of control",[10],8.42%
